{"source": "PubChem BioAssay (Tox21)", "note": "Results filed as inconclusive are left out. Entries that show only a call come without a potency. The source made the active and inactive calls. Unless noted, calls follow the shape of the dose curve; as a rule, active = well fitted curve in the direction sought with a large enough effect in the repeat runs; inconclusive = weak or mixed curves; inactive = no such curve, though single readings can be large; an effect the other way counts as inactive or inconclusive."}
{"biological_target": "Retinoic acid receptor RXR-alpha (Homo sapiens) (UniProt P19793)", "sequence (P19793 whole entry, looked up)": "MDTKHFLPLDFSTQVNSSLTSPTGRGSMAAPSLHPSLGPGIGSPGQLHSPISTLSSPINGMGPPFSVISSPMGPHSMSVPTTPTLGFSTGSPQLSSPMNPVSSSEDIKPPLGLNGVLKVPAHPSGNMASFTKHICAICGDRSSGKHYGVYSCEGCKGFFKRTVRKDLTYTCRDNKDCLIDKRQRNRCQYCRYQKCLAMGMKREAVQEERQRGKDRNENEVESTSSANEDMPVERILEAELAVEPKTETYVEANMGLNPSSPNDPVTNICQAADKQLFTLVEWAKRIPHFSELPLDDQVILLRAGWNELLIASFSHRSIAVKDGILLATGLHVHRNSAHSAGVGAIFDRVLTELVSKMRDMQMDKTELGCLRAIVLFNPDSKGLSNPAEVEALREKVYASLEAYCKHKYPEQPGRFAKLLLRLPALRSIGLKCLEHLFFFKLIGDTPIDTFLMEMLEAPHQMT", "assay": "qHTS assay to identify small molecule agonists of the RXR signaling pathway (AID 1159527; calls by dose curve; also: nearly all actives have a fitted effect of over 35% in size)", "settings": "HEK293T RXRa-UAS-bla, beta-lactamase ratio, 16 h; series mostly up to 76.8 µM", "summary_of_the_method": "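Cells plated at 2,000/well, rested 5 hr at 37 C, pin-dosed with DMSO compound solutions, incubated 16 hr, then loaded with B/G FRET substrate for 2 hr at RT before dual-emission fluorescence reading.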"}
{"smiles": "OCCSCSCCO", "Potency": "inactive"}
{"smiles": "CCc1cc2c(s1)-n1c(C)nnc1CN=C2c1ccccc1Cl", "Potency": "inactive"}
{"smiles": "OC(Cn1cncn1)(c1ccc(F)cc1)c1ccccc1F", "note": "(configuration not stated)", "Potency": "inactive"}
{"smiles": "N#Cc1c(Cl)cccc1Cl", "Potency": "inactive"}
{"smiles": "CNCC(=O)c1ccc(O)c(O)c1", "Potency": "inactive"}
{"smiles": "ClCC(Cl)(Cl)Cl", "Potency": "inactive"}
{"smiles": "COc1ncc(F)c2nc(S(=O)(=O)Nc3c(F)cccc3F)nn12", "Potency": "inactive"}
{"smiles": "CCCCCCBr", "Potency": "inactive"}
{"smiles": "O=C(CCCN1CCC(n2c(=O)[nH]c3ccccc32)CC1)c1ccc(F)cc1", "Potency": "inactive"}
{"smiles": "CC1(C(=O)Nc2ccc(O)c(Cl)c2Cl)CCCCC1", "Potency": "inactive"}
{"smiles": "C=CC1CC=CCC1", "note": "(configuration not stated)", "Potency": "inactive"}
{"smiles": "CCOC(=O)C1(c2ccccc2)CCN(CCc2ccc(N)cc2)CC1", "Potency": "inactive"}
{"tested_on": "not listed separately", "assay": "qHTS assay to identify small molecule agonists of the RXR signaling pathway - cell viability counter screen (AID 1159529); also: nearly all actives have a fitted effect of over 50% in size", "settings": "RXR-alpha-bla HEK293T viability, CellTiter-Glo, 16 h; series mostly up to 76.8 µM", "summary_of_the_method": "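Steps: seed RXR-alpha-UAS-bla HEK 293T cells in assay medium containing 2% charcoal-stripped FBS; incubate 5 hr; add compounds in DMSO; incubate 16 hr at 37 C; after the bla read, add CellTiter-Glo and read luminescence at 30 min.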"}
{"smiles": "CCN(CC)c1nc(C)cc(OP(=S)(OC)OC)n1", "Potency": "inactive"}
{"smiles": "O=P(O)(Oc1ccccc1)Oc1ccccc1", "Potency": "inactive"}
{"smiles": "C#C[C@]1(O)C=C[C@H]2[C@@H]3CCC4=CC(=O)CC[C@@H]4[C@H]3CC[C@@]21CC", "Potency": "inactive"}
{"smiles": "CC(CC(C#N)(c1ccccc1)c1ccccc1)N(C)C", "note": "(configuration not stated)", "Potency": "inactive"}
{"smiles": "CN(C)CCc1ccc(O)cc1", "Potency": "inactive"}
{"smiles": "CCCCC(=O)Cl", "Potency": "inactive"}
{"smiles": "Cc1ncc(CNC(=O)N(CCCl)N=O)c(N)n1", "Potency": "inactive"}
{"smiles": "CCCCCCI", "Potency": "inactive"}
{"smiles": "ClCC(Cl)Cl", "Potency": "inactive"}
{"smiles": "CSc1nc(N=[N+]=[N-])nc(NC(C)C)n1", "Potency": "inactive"}
{"smiles": "O=C1OC(c2ccc(O)c(S(=O)(=O)O)c2)(c2ccc(O)c(S(=O)(=O)O)c2)c2c(Br)c(Br)c(Br)c(Br)c21", "Potency": "inactive"}
{"smiles": "Nc1c(Br)cc([N+](=O)[O-])cc1[N+](=O)[O-]", "Potency": "inactive"}
{"smiles": "CCC(C)n1c(=O)[nH]c(C)c(Br)c1=O", "note": "(configuration not stated)", "Potency": "inactive"}
{"smiles": "CC(C)(C)NCC(O)c1cc(Cl)c(N)c(Cl)c1", "note": "(configuration not stated)", "Potency": "inactive"}
{"smiles": "COC(=O)c1c(C(F)F)nc(C(F)(F)F)c(C2=NCCS2)c1CC(C)C", "Potency": "inactive"}
{"smiles": "Cc1ncsc1CCCl", "Potency": "inactive"}
{"smiles": "CC1CCC(=O)O1", "note": "(configuration not stated)", "Potency": "inactive"}
{"smiles": "OCCSCSCCO", "Potency": "inactive"}
{"smiles": "CCc1cc2c(s1)-n1c(C)nnc1CN=C2c1ccccc1Cl", "Potency": "inactive"}
{"smiles": "OC(Cn1cncn1)(c1ccc(F)cc1)c1ccccc1F", "note": "(configuration not stated)", "Potency": "inactive"}
{"smiles": "N#Cc1c(Cl)cccc1Cl", "Potency": "inactive"}
{"smiles": "CNCC(=O)c1ccc(O)c(O)c1", "Potency": "inactive"}
{"smiles": "ClCC(Cl)(Cl)Cl", "Potency": "inactive"}
{"smiles": "COc1ncc(F)c2nc(S(=O)(=O)Nc3c(F)cccc3F)nn12", "Potency": "inactive"}
{"smiles": "O=C(CCCN1CCC(n2c(=O)[nH]c3ccccc32)CC1)c1ccc(F)cc1", "Potency": "inactive"}
{"smiles": "CC1(C(=O)Nc2ccc(O)c(Cl)c2Cl)CCCCC1", "Potency": "inactive"}
{"smiles": "C=CC1CC=CCC1", "note": "(configuration not stated)", "Potency": "inactive"}
{"tested_on": "not listed separately", "assay": "qHTS assay to identify small molecule antagonists of the retinoid acid receptor (RAR) signaling pathway - cell viability counter screen (AID 1159551); also: nearly all actives have a fitted effect of over 35% in size", "settings": "C3RL4 cells viability, ATP luminescence (CellTiter-Glo), 6 h; series mostly up to 92.4 µM", "summary_of_the_method": "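Cells (C3RL4) are plated, incubated overnight, dosed with compound in DMSO, then given retinol at 1 uM final. After 6 h at 37 C, CellTiter-Glo is added and luminescence read following 30 min at room temperature.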"}
{"smiles": "ClC(Cl)C(Cl)Cl", "Potency": "inactive"}
{"smiles": "CC(CC(C#N)(c1ccccc1)c1ccccc1)N(C)C", "note": "(configuration not stated)", "Potency": "inactive"}
{"smiles": "C(CCOCC1CO1)COCC1CO1", "note": "(configuration not stated)", "Potency": "inactive"}
{"smiles": "CCCCOC(=O)c1ccccc1N", "Potency": "inactive"}
{"smiles": "ClCCOCOCCCl", "Potency": "inactive"}
{"smiles": "CSc1nc(N=[N+]=[N-])nc(NC(C)C)n1", "Potency": "inactive"}
{"smiles": "c1cc2c(c(N3CCNCC3)c1)OCCO2", "Potency": "inactive"}
{"smiles": "CC(C)(C)NCC(O)c1cc(Cl)c(N)c(Cl)c1", "note": "(configuration not stated)", "Potency": "inactive"}
{"smiles": "C1CCC(C2CCCCC2)CC1", "Potency": "inactive"}
{"smiles": "Cc1nnc2n1-c1sc(CCC(=O)N3CCOCC3)cc1C(c1ccccc1Cl)=NC2", "Potency": "inactive"}
{"smiles": "c1coc(-c2nc3ccccc3[nH]2)c1", "Potency": "inactive"}
{"smiles": "CCCCCCBr", "Potency": "inactive"}
{"smiles": "CC1(C(=O)Nc2ccc(O)c(Cl)c2Cl)CCCCC1", "Potency": "inactive"}
{"smiles": "CCOC(=O)C1(c2ccccc2)CCN(CCc2ccc(N)cc2)CC1", "Potency": "inactive"}
{"tested_on": "not listed separately", "assay": "qHTS assay to identify small molecule antagonists of the retinoic acid receptor (RAR) signaling pathway (AID 1159552; also: nearly all actives have a fitted effect of over 50% in size)", "settings": "C3RL4 RARE luciferase reporter, retinol-stimulated, 6 h; series mostly up to 92.4 µM", "summary_of_the_method": "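Retinol at 1 uM final stimulated RARE-luciferase expression in C3RL4 cells exposed to test compounds for 6 hr at 37 C. Reduced luminescence, read 30 min after detection reagent, indicated pathway antagonism.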"}
{"smiles": "C(CCOCC1CO1)COCC1CO1", "note": "(configuration not stated)", "Potency": "inactive"}
{"smiles": "CCCCOC(=O)c1ccccc1N", "Potency": "inactive"}
{"smiles": "Cc1ncc(CNC(=O)N(CCCl)N=O)c(N)n1", "Potency": "inactive"}
{"smiles": "ClCCOCOCCCl", "Potency": "inactive"}
{"smiles": "O=C1OC(c2ccc(O)c(S(=O)(=O)O)c2)(c2ccc(O)c(S(=O)(=O)O)c2)c2c(Br)c(Br)c(Br)c(Br)c21", "Potency": "inactive"}
{"smiles": "c1cc2c(c(N3CCNCC3)c1)OCCO2", "Potency": "inactive"}
{"smiles": "COC(=O)c1c(C(F)F)nc(C(F)(F)F)c(C2=NCCS2)c1CC(C)C", "Potency": "inactive"}
{"smiles": "C1CCC(C2CCCCC2)CC1", "Potency": "inactive"}
{"smiles": "Cc1nnc2n1-c1sc(CCC(=O)N3CCOCC3)cc1C(c1ccccc1Cl)=NC2", "Potency": "inactive"}
{"smiles": "c1coc(-c2nc3ccccc3[nH]2)c1", "Potency": "inactive"}
{"smiles": "CCCCCCBr", "Potency": "inactive"}
{"smiles": "CCOC(=O)C1(c2ccccc2)CCN(CCc2ccc(N)cc2)CC1", "Potency": "inactive"}
{"tested_on": "not listed separately", "assay": "qHTS assay to identify small molecule agonists of the retinoic acid receptor (RAR) signaling pathway (AID 1159553); also: potency is read from the fitted curve at half-maximal effect", "settings": "C3RL4 RARE luciferase reporter, agonist, 6 h; series mostly up to 73.3 µM", "summary_of_the_method": "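Seed C3RL4 reporter cells at 1,000 per well and incubate overnight at 37 C. Add compounds in DMSO, incubate 6 hr. Add luciferase reagent, wait 30 min at room temperature, read luminescence.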"}
{"smiles": "CCN(CC)c1nc(C)cc(OP(=S)(OC)OC)n1", "Potency": "inactive"}
{"smiles": "C#C[C@]1(O)C=C[C@H]2[C@@H]3CCC4=CC(=O)CC[C@@H]4[C@H]3CC[C@@]21CC", "Potency": "inactive"}
{"smiles": "ClC(Cl)C(Cl)Cl", "Potency": "inactive"}
{"smiles": "C(CCOCC1CO1)COCC1CO1", "note": "(configuration not stated)", "Potency": "inactive"}
{"smiles": "Cc1ncc(CNC(=O)N(CCCl)N=O)c(N)n1", "Potency": "inactive"}
{"smiles": "ClCCOCOCCCl", "Potency": "inactive"}
{"smiles": "O=C1OC(c2ccc(O)c(S(=O)(=O)O)c2)(c2ccc(O)c(S(=O)(=O)O)c2)c2c(Br)c(Br)c(Br)c(Br)c21", "Potency": "inactive"}
{"smiles": "Nc1c(Br)cc([N+](=O)[O-])cc1[N+](=O)[O-]", "Potency": "inactive"}
{"smiles": "c1cc2c(c(N3CCNCC3)c1)OCCO2", "Potency": "inactive"}
{"smiles": "COC(=O)c1c(C(F)F)nc(C(F)(F)F)c(C2=NCCS2)c1CC(C)C", "Potency": "inactive"}
{"smiles": "C1CCC(C2CCCCC2)CC1", "Potency": "inactive"}
{"smiles": "Cc1nnc2n1-c1sc(CCC(=O)N3CCOCC3)cc1C(c1ccccc1Cl)=NC2", "Potency": "inactive"}
{"smiles": "c1coc(-c2nc3ccccc3[nH]2)c1", "Potency": "3.86 µM (active)"}
{"smiles": "ClCC(Cl)(Cl)Cl", "Potency": "inactive"}
{"smiles": "CCCCCCBr", "Potency": "inactive"}
{"smiles": "C=CC1CC=CCC1", "note": "(configuration not stated)", "Potency": "inactive"}
{"smiles": "CCOC(=O)C1(c2ccccc2)CCN(CCc2ccc(N)cc2)CC1", "Potency": "inactive"}
